Data as given in ChEMBL document CHEMBL1157539, “Thousands of chemical starting points for antimalarial lead identification” (Nature, 2010).

Tests used:
Format in all cases: functional
Plasmodium falciparum [1] = experiment: GSK_TCMDC: Inhibition of Plasmodium falciparum 3D7 in whole red blood cells, using parasite LDH activity as an index of growth. Test compounds present at 2uM
Plasmodium falciparum [2] = experiment: GSK_TCMDC: Inhibition of Plasmodium falciparum Dd2 in whole red blood cells, using parasite LDH activity as an index of growth. Test compounds present at 2uM
HepG2 = experiment: GSK_TCMDC: Percent inhibition of human HepG2 cell line. Test compounds present at 10uM.

Structure (SMILES)	Inhibition (Plasmodium falciparum [1]) [%]	Inhibition (Plasmodium falciparum [2]) [%]	Inhibition (HepG2) [%]
Cc1cc(C(=O)Nc2ccc3c(c2)CCN3C2CCN(Cc3cccc4cc[nH]c34)C2)no1 (stereo not given)	97	96	0
CO/C(=C/C=C/c1cc2cc(Cl)c(Cl)cc2[nH]1)C(=O)NC1CC(C)(C)N(C)C(C)(C)C1	99	85	58
COc1cc(C(C)C)ccc1C1CCN(CCCCNC(=O)c2ccc(NC(=O)c3ccc(Cl)cc3)cc2)CC1.O=C(O)/C=C/C(=O)O	98	99	100
c1ccc(C2=NN=C(c3ccccn3)C3C4CC(C23)C2C3CC(c5ccccc53)C42)nc1 (stereo not given)	98	77	39
COc1cc2nc(C)nc(Nc3ccc4c(ccn4Cc4ccccc4)c3)c2cc1OC.Cl	100	99	2
Br.Oc1ccc(CNCCCCCCNCCc2ccc(Cl)cc2)cc1O	94	7	2
Br.Cc1cc(F)ccc1Nc1nc(N(C)c2ccccc2)c2cccc(O)c2n1	92	81	38
Nc1nc(N)c2cc(NS(=O)(=O)c3ccc(-c4ccccc4)cc3)ccc2n1	100	54	7
CSc1nnc2n(Cc3ccccc3)c(=O)c3c(n12)-c1ccccc1CC31CCCCC1	93	0	0
O=C(/C=C/c1cccc(Cl)c1)N1CCC(C(O)CN2CCC3(CC2)CN(C(=O)/C=C/c2cccc(Cl)c2)c2ccccc23)CC1 (stereo not given)	91	38	34
